Data on 29 compounds can be found in PubChem BioAssay (NCATS).

Inconclusive results are not listed. Active and inactive are the calls of the source. Unless noted, the call rests on the fitted dose curve; in most records, active means well fitted curve in the direction sought with a large enough effect; inconclusive means small, poorly fitted or top-dose-only effect, or another doubt; inactive means no such curve, though single readings can be large; an effect the other way counts as inactive or inconclusive.

Assay [1] has as its target Protein phosphatase 1D (Homo sapiens) (UniProt O15297). Kind of assay: RapidFire Mass Spectrometry qHTS Assay for Modulators of WT P53-Induced Phosphatase 1 (WIP1) (AID 1347424).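 Further: amount of dephosphorylated VEPPL-S-QETFS peptide product formed by WIP1.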 Further: potency means the concentration at half of the fitted maximal effect. An outline of the steps:
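10 nM WIP1 + cpd, 1 h RT; + 2 uM VEPPL-pS-QETFS, 5 min RT; stop 0.5% formic acid; labelled product standard 1 uM; RapidFire MS. Buffer 50 mM Tris pH 7.5, 30 mM MgCl2, 1 mM TCEP.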
For orientation: In qHTS, concentration-response curves come from the screen itself.

Assay [2] has the same target. Kind of assay: Rhodamine-PBP qHTS Assay for Modulators of WT P53-Induced Phosphatase 1 (WIP1) (AID 1347425). An outline of the steps: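 WIP1 (5 nM final) was preincubated with compound for 1 hour at room temperature. It then dephosphorylated 10 uM VEPPL-pS-QETFS peptide in Tris-HCl pH 7.5 with 30 mM MgCl2. Released Pi was detected by 10 uM Rh-PBP fluorescence (ex 525/em 598 nm) read at 1-min intervals for 11 min, as delta f1 - f0.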

Assay [3] is described as follows: Primary qHTS for inhibitors of La Crosse Virus (LACV) - induced cell death in SH-SY5Y cells (AID 1508616).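 Further: top concentration of the series differs between compounds; higher means more rescue of cells from virus-induced death.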 In outline: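 Readout was luminescence from ATPLite 1step added after a 6-day LACV infection (0.01 MOI) of SH-SY5Y cells that had received pin-transferred compound 24 hr after seeding.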
The target in assay [4] is Calcium and integrin-binding protein 1 (Homo sapiens) (UniProt Q99828). Kind of assay: Primary qHTS for Identification of Calcium Integrin Binding Protein 1 (CIB1) Competitor (AID 1508620).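 Further: GST tagged CIB1 binding a fluorescein labelled alphaIIb integrin peptide tracer; top concentration of the series differs between compounds.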 In outline:
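CIB1-GST (1 uM final) and compound incubated 15 min at room temperature before adding FITC-alphaIIb peptide tracer (100 nM final). Competition for binding read by fluorescence polarization (ex 480, em 540) after another 15 min at room temperature.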

Assay [5] can be described thus: A High-Content qHTS Against Drug Library for the Identification of Small Molecules that Inhibit DYT1 Early Onset Primary Dystonia-Associated Cell Pathology (AID 1645839; calls by dose curve; further: series mostly up to about 46 µM). In outline: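 In this high-content image screen, delE TorsinA mislocalization in inducible Flp-In 293 cells is scored as %pathology, with cell count serving as the counterscreen. Compound exposure lasts 48 h under tetracycline induction in reduced-serum medium.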

The target of assay [6] is Cytochrome P450 2D6 (Homo sapiens) (UniProt P10635). Kind of assay: Cytochrome P450 family 2 subfamily D member 6 (CYP2D6) small molecule antagonists: luciferase biochemical (cell-free) qHTS assay (AID 1645840; active means well fitted curve in the direction sought with a large enough effect in the repeat runs; an effect the other way counts as inactive or inconclusive; further: nearly all actives have a fitted effect of over 55% in size; further: potency means the concentration at half of the fitted maximal effect). An outline of the steps:
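P450-Glo luminescent screen: recombinant CYP2D6 enzyme–proluciferin substrate mix preincubated with compound 10 min at room temperature, then NADPH regeneration added for 1 h at room temperature. Detection reagent added for 20 min; luciferin light read as relative luminescence units.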

Assay [7] is described as follows: Primary qHTS for inhibitors of SARS-S pseudo-typed particle cell entry (AID 1479145; calls by dose curve; further: nearly all actives have a fitted effect of over 45% in size; further: potency means the concentration at half of the fitted maximal effect).
Assay [8] in a line: Primary qHTS for Huh7 cytotoxicity: counterscreen for inhibitors of MERS-S pseudotyped particle cell entry (AID 1479147; calls by dose curve; further: potency means the concentration at half of the fitted maximal effect).
Assay [9] can be described thus: Primary qHTS for inhibitors of MERS-S pseudo-typed particle cell entry (AID 1479149; calls by dose curve; further: nearly all actives have a fitted effect of over 60% in size; further: potency means the concentration at half of the fitted maximal effect).
Assay [10] concerns the target Calcium and integrin-binding protein 1 (Homo sapiens) (UniProt Q99828). Kind of assay: Confirmatory qHTS for Identification of Calcium Integrin Binding Protein 1 (CIB1) Competitor (AID 1508617). Further: nearly all actives have a fitted effect of over 65% in size. An outline of the steps: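 FP competition: CIB1-GST (1 uM final) in 5 mM HEPES pH 7.4, 125 mM NaCl, 5 mM CaCl2, 0.01% Tween20 preincubated 15 min RT with compounds (up to 114 uM), then FITC-alphaIIb peptide (100 nM), 15 min RT; Ex 480/Em 540.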

A short description of assay [11]: Primary qHTS for small molecule stabilizers of the endoplasmic reticulum resident proteome: Secreted ER Calcium Modulated Protein (SERCaMP) assay (AID 1508630). In outline: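 GLuc-SERCaMP-expressing SH-SY5Y cells, pretreated 16 h with compound, are challenged with thapsigargin to empty ER calcium stores; after 4 h, coelenterazine is added directly to the medium and luminescence is imaged.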

Assay [12] can be described thus: Primary qHTS for Vero E6 cytotoxicity: counterscreen for inhibitors of SARS-S pseudo-typed particle cell entry (AID 1479150; calls by dose curve).

Calcium and integrin-binding protein 1 (Homo sapiens), sequence (Q99828 whole entry, looked up): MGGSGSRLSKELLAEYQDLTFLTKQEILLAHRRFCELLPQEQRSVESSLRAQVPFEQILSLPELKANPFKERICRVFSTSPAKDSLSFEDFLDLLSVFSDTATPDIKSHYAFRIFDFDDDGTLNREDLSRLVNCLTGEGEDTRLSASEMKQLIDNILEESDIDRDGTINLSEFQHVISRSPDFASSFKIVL
Cytochrome P450 2D6 (Homo sapiens), sequence (P10635 whole entry, looked up): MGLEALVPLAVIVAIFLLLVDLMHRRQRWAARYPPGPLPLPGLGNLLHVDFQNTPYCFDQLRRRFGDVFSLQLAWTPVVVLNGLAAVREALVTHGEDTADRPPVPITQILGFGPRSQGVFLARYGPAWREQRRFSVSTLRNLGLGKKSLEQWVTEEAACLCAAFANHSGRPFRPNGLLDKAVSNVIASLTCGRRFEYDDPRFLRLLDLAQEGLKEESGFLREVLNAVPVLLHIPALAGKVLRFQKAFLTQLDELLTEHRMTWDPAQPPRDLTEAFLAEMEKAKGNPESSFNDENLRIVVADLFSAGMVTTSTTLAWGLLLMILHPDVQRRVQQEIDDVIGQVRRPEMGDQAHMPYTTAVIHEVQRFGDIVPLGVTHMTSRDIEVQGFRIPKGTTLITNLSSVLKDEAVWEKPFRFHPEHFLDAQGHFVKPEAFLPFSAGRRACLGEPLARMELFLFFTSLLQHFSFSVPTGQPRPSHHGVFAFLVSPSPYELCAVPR
Protein phosphatase 1D (Homo sapiens), sequence (O15297 whole entry, looked up): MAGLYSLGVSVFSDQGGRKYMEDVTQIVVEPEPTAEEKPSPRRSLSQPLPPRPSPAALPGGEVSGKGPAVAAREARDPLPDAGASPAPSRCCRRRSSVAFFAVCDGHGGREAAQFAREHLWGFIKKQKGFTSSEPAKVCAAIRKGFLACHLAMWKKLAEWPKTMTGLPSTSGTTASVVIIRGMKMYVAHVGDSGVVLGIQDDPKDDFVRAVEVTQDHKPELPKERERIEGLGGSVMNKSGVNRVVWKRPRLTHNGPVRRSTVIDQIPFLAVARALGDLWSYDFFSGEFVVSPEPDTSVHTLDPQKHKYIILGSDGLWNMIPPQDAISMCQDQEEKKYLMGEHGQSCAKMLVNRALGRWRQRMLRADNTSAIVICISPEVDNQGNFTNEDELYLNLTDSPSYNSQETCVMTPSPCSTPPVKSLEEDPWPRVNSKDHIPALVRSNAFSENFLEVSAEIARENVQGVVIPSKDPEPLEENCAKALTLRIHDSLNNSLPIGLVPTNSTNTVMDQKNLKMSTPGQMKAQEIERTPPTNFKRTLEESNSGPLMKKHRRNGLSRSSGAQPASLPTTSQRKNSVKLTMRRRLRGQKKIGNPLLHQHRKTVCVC

For `CC[C@H]1C[C@@H]2C[C@H]3c4[nH]c5ccc(OC)cc5c4CCN(C2)[C@@H]13`, the Potency entry in [1] and in [4] was “inactive” throughout. For the same compound, the compound was classed as inactive in [2], in [3] and in assay [5]. In assay [6], the Potency is 0.278 µM (active).
Turning to `COc1cc(C[C@@H](C)N)c(OC)cc1Br`, the Potency result in [1] and in assay [4] was “inactive” in each case. Moreover, the outcome in assay [2], in assay [3] and in [5] was inactive. In addition, the Potency in assay [6] was 25.9 µM (active).
On to `CCC1(CC)C(=O)NC(=O)NC1=O`, for which the Potency result in [1] and in assay [6] was “inactive” each time. The outcome in assay [2], in [3] and in assay [5] was inactive.
In the case of `CC(C)=C[C@@H]1[C@@H](C(=O)OCc2coc(Cc3ccccc3)c2)C1(C)C`, the Potency entry in assay [1] and in assay [4] was “inactive” throughout. Moreover, the compound was classed as inactive in assay [2] and in [5].
`C[C@]12CC[C@H]3[C@@H](CCC4=CC(=O)CC[C@@]43C)[C@@H]1CC[C@@H]2C(=O)O`: the Potency entry in [1], in [4] and in assay [6] was “inactive” throughout. Also, the compound was classed as inactive in assay [2], in assay [3] and in assay [5].
For the compound `O=C(CCCCl)c1ccc(F)cc1`, the Potency result in assay [1] and in [4] was “inactive” each time. The outcome in assay [2], in [3] and in assay [5] was inactive.
With `ClCc1cccc(Cl)c1`, the Potency result in [1] and in [4] was “inactive” each time. The outcome in assay [2], in assay [3] and in assay [5] was inactive. For the same compound, the Potency in assay [6] was 20.4 µM (active).
On to `Cc1ccc([N+](=O)[O-])[c]2c1[O][Hg]2`, for which the Potency in assay [1] was 3.98 µM (active); in assay [7], 10 µM (active); in assay [8], 2.24 µM (active); in assay [9] it was 2.82 µM (active); in assay [6] it was 0.347 µM (active). In addition, the Potency entry in [10] was “inactive”. Moreover, the outcome in [11] was inactive.
Take `CCN(Cc1ccc(Cl)nc1)/C(=C/[N+](=O)[O-])NC`: the Potency entry in assay [1], in [4] and in [6] was “inactive” in each case. Also, the compound was classed as inactive in [2], in assay [3] and in [5].
For `OC(O)C(Cl)(Cl)Cl`, the Potency entry in [1], in assay [4] and in [6] was “inactive” in each case. Also, the call in [2], in [3] and in assay [5] was inactive.
For `CCN(CC)CCOC(=O)C(C)(c1ccccc1)c1ccccc1`, the Potency entry in assay [1] and in assay [4] was “inactive” throughout. The compound was called inactive in [2], in [3] and in assay [5].
Turning to `CN1C[C@@H](NS(=O)(=O)N(C)C)C[C@@H]2c3cccc4c3c(cn4C)C[C@H]21`, the Potency result in assay [1] and in assay [4] was “inactive” each time. The compound was classed as inactive in assay [2], in assay [3] and in [5]. The Potency in [6] was 2.19 µM (active).
For the compound `CC(CC(C#N)(c1ccccc1)c1ccccc1)N(C)C` (configuration not stated), the Potency result in assay [1] and in [4] was “inactive” throughout. In addition, the outcome in [2] and in [3] was inactive. Also, the Potency in assay [6] was 5.61 µM (active).
Regarding `C[C@H]1CNCCc2ccc(Cl)cc21`, the Potency entry in assay [1] and in [4] was “inactive” in each case. Further, the outcome in assay [2], in assay [3] and in assay [5] was inactive. In [6], the Potency is 1.95 µM (active).
With `O=C(N[C@H]1N=C(c2ccccc2F)c2cccc3c2N(CC3)C1=O)c1cc2ccccc2[nH]1`, the result in assay [2], in assay [3] and in [5] was inactive. In addition, the Potency entry in assay [7], in [8], in [9], in assay [12] and in [4] was “inactive” in each case.
With `CC1N=C(N)OC1c1ccccc1` (configuration not stated), the Potency result in [1] and in assay [4] was “inactive” in each case. Also, the call in [2], in assay [3] and in [5] was inactive. Also, in assay [6], the Potency was 4.92 µM (active).
Consider `CCO[C@H]1O[C@@H]2OC3(C)CC[C@H]4[C@H](C)CC[C@@H]([C@H]1C)[C@@]24OO3`, for which the Potency entry in assay [1], in assay [4] and in assay [6] was “inactive” each time. Moreover, the compound was called inactive in assay [2], in [3] and in assay [5].
Take `CN1CCc2cc(Cl)c(O)cc2[C@H]2c3ccccc3CC[C@@H]21`: the Potency entry in assay [1] and in assay [4] was “inactive” each time. In addition, the call in assay [2], in [3] and in assay [5] was inactive. Moreover, in assay [6], the Potency was 0.001 µM (active).
Turning to `O=c1[nH]c2cc(Cl)ccc2n1C1CCNCC1`, the Potency entry in [1] and in assay [4] was “inactive” throughout. The call in assay [2], in assay [3] and in assay [5] was inactive. Moreover, the Potency in assay [6] is 19.5 µM (active).
Turning to `CNC(=O)NC(O)C(Cl)(Cl)Cl` (configuration not stated), the Potency entry in [1], in [4] and in assay [6] was “inactive” in each case. Further, the call in [2], in assay [3] and in [5] was inactive.
Take `CN(C)CCc1c[nH]c2ccc(O)cc12`: the Potency entry in assay [1] is “inactive”. Besides, the compound was classed as inactive in assay [2], in assay [3] and in assay [5].
As to `CC1Sc2c(C(=O)O)c(=O)c3cc(F)c(N4CCNCC4)cc3n21` (configuration not stated), the Potency result in assay [1], in assay [4] and in assay [6] was “inactive” each time. Further, the call in [2], in [3] and in assay [5] was inactive.
Take `C[C@H]1C(=O)O[C@@H]2CCN3CC=C(COC(=O)[C@](C)(O)[C@]1(C)O)[C@H]23`: the Potency result in assay [1], in assay [4] and in assay [6] was “inactive” in each case. Also, the compound was classed as inactive in assay [2], in assay [3] and in [5].
As to `CCS(=O)(=O)C(C)(C)S(=O)(=O)CC`, the Potency entry in [1], in [4] and in assay [6] was “inactive” each time. Moreover, the result in assay [2], in assay [3] and in [5] was inactive.
On to `CN1C(=O)CN=C(c2ccccc2)c2cc([N+](=O)[O-])ccc21`, for which the Potency entry in assay [1], in assay [4] and in [6] was “inactive” in each case. In addition, the result in assay [2], in [3] and in assay [5] was inactive.
Turning to `C[N+]1(CCC(C(N)=O)(c2ccccc2)c2ccccc2)CCCCC1`, the Potency entry in [1] and in assay [4] was “inactive” each time. For the same compound, the compound was classed as inactive in [2], in [3] and in assay [5]. For the same compound, the Potency in [6] is 15.5 µM (active).
In the case of `C[N+](C)(C)CCOC(=O)C(O)(c1ccccc1)c1ccccc1`, the Potency result in assay [1] and in [4] was “inactive” in each case. For the same compound, the compound was classed as inactive in assay [2], in assay [3] and in [5]. The Potency in [6] is 15.5 µM (active).
As to `CCCC(C)C1(CC)C(=O)N=C(S)NC1=O` (configuration not stated), the Potency result in assay [1], in assay [4] and in assay [6] was “inactive” in each case. In addition, the result in [2], in assay [3] and in assay [5] was inactive.
As for `COc1ccc2c3c1O[C@H]1[C@@H](O)C=C[C@H]4[C@@H](C2)N(C)CC[C@@]341`, the Potency result in [1] and in [4] was “inactive” each time. Besides, the compound was classed as inactive in assay [2] and in assay [11].
